The results in this text go back to PubChem BioAssay AID588405 (Sanford-Burnham Center for Chemical Genomics, 2011).

The structures appear in SMILES notation. Among all 360,000 compounds or so, about 6,200 (1.7%) were called active.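 Rule for the calls: active = inhibition of at least 50% at 20 µM; inactive = the rest.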 The full list was thinned out, with actives kept by preference.

This test in a line: Peg3 promoter-driven luciferase inhibitors, primary screen, cell-based, HeLa, luciferase luminescence (AID 588405). Conditions: HeLa PEG-Prom luciferase reporter, overnight, at 20 µM, stronger effect = higher value.
Regarding `CC(=O)Nc1ccc(CNc2nc(NCCN(C)C)nc3cc(-c4ccccc4)sc23)cc1`, the inhibition is 97.3% (active).

For `CN(C)CCN(C(=O)C1=COCCO1)c1nc2ccc(Cl)cc2s1`, the inhibition is -91.5% (inactive).

With `CCCCNc1c(-c2ccc(OC)c(Sc3ccc(OC)cc3)c2)nc2ccc(Cl)cn12`, the inhibition was -44% (inactive).

`CCNC(=O)C1CCCN(C(=O)c2ccc(OC)cc2OC)CC1` (stereo not given): the inhibition is -2.59% (inactive).

Take `CCc1nc2c(OCc3ccccc3)cccn2c1N(C)C(=O)c1ccco1`: the inhibition is 11.6% (inactive).

With `CN(C)CCCNC(=O)/C=C/c1ccc(OCc2c(F)cccc2Cl)cc1`, the inhibition is 70.2% (active).

Regarding `CSc1ccc(CN2CCC2(C)C(=O)Nc2ccc(C)c(O)c2)cc1` (stereo not given), the inhibition was -4.73% (inactive).

Turning to `CC1(C(=O)NS(=O)(=O)c2ccccc2)CCN1C(=O)C/C=C/c1ccccc1` (stereo not given), the inhibition is -9.64% (inactive).

In the case of `CCOC(=O)/C(=N\Nc1ccccc1[N+](=O)[O-])c1csc(Nc2ccccc2)n1`, the inhibition is 20.3% (inactive).

As for `CCOC(=O)C1CCCN(C(=O)c2cccc3ccccc23)CC1` (stereo not given), the inhibition was 10.3% (inactive).

As to `O=C1NC[C@@H](c2ccccc2)OC(=O)[C@H](Cc2ccc(F)cc2)CC/C=C/C[C@H]1CC(=O)N(CCO)Cc1ccccc1`, the inhibition is 54.9% (active).

Turning to `CC(OC(=O)/C=C/c1ccccc1)C(=O)NC1CCCCC1C` (stereo not given), the inhibition is 6.61% (inactive).

Take `COc1cccc(-c2ccc3c(c2)N(Cc2ccccc2OC)C(=O)C(C)S3)c1` (stereo not given): the inhibition is -0.98% (inactive).

On to `O=C1/C(=C\c2ccc(O)cc2)CCC1CNc1ccc(Cl)cc1` (stereo not given), for which the inhibition is 93.8% (active).

As to `CC1(C(=O)NS(=O)(=O)Cc2cccc(Cl)c2)CCN1C(=O)Cc1ccccc1` (stereo not given), the inhibition was 8.1% (inactive).

As to `CC(C)C(C)NC(=O)COc1nc2ccccc2nc1N(C)C1CCCCC1` (stereo not given), the inhibition is 2.14% (inactive).

`CCN(CC)C(=O)C1=C(C)N(Cc2ccc(F)cc2)C(=O)C(CC(=O)NC2CCCC2)C1` (stereo not given): the inhibition was 11% (inactive).

As for `COc1ccc(NC(=O)c2sc3nc(C)nc(N4CCN(c5ccccn5)CC4)c3c2C)c(OC)c1`, the inhibition was 30.7% (inactive).

Regarding `O=c1c2sccc2nc(SCc2cc(=O)n3ccccc3n2)n1-c1ccc(Br)cc1`, the inhibition was 40.8% (inactive).

On to `C=C(C)C(=O)O[C@H]1C/C(C)=C\C(=O)/C=C(\C)[C@H](O)[C@@H]2OC(=O)C(=C)[C@@H]21`, for which the inhibition is 94.4% (active).

Turning to `O=C(C1CCN(c2nnc(-n3cccc3)s2)CC1)N1CCc2ccccc2C1`, the inhibition was 14.8% (inactive).

Turning to `COc1ccc(CCNC(=O)Nc2ccc3c(c2)c(=O)n(C)n3C)cc1OC`, the inhibition was -7.49% (inactive).

Regarding `CN1CCC[C@@H]1CCO[C@](C)(c1ccccc1)c1ccc(Cl)cc1`, the inhibition is 14.3% (inactive).

Regarding `COC(=O)c1ccc(COc2ccc(/C=C/C(=O)c3ccc(OC)c(CSCC(=O)O)c3)cc2OC)cc1`, the inhibition is -5.11% (inactive).

`CCNC(=S)Nc1ccc2c(c1)c(=O)n(C)n2Cc1ccc(Cl)cc1`: the inhibition was -3.64% (inactive).
